# Whole data set: some 18,000 sequences, median “log2 normalized intensity” near 0.36, cut for the highest 2% near 7.3. The list comes from a sample in which the highest values are over-represented; it also holds similar and randomly drawn sequences.
# Target: T1, HNF4alpha8 (COS-7 nuclear extract) (Homo sapiens, UniProt P41235-5 1-452)
# T1 sequence: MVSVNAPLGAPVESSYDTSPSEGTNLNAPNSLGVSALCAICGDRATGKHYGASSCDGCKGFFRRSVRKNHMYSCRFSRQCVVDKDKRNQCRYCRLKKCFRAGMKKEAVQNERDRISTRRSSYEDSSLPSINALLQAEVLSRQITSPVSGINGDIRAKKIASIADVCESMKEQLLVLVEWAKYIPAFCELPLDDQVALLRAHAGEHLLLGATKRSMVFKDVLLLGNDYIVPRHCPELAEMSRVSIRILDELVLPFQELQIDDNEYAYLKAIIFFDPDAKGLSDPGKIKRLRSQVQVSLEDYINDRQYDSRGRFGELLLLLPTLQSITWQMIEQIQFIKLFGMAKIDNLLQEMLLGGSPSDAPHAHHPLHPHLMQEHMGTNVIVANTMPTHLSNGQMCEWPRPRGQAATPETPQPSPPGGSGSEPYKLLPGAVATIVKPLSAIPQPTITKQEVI
# Assay: protein-binding microarray; COS-7 nuclear extract on double-stranded Agilent 4x180k PBM; binding buffer, salt, pH and temperature not given in the material; high values mean tight binding
# Settings: chain copies: 2; label: 3' end of strand 1 on the slide; dsDNA, one strand shown
# Summary of the method: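 Double-stranded oligonucleotides of ~60 nt, representing ~44,000 test sequences in quadruplicate, made up a custom Agilent SurePrint G3 4x180k array. Nuclear extracts from COS-7 cells transiently transfected by CaPO4 with a human HNF4α isoform expression vector were applied, and bound HNF4α was imaged at 2-µm resolution on an Agilent G2565CA scanner. Binding signal refers to the background-corrected, normalized gProcessedSignal output of Agilent software.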
row,Sequence,binding signal [log2 normalized intensity]
1,GTTATCACAGGCTTGGAATGTTTCTGTATCGCCTAGGGAGATTAGAGTATCGGTCGA,0.74
2,AGCAAACCTGTCTCTCTGCATTCCTCCTGGGCCTAGGGAGATTAGAGTATCGGTCGA,0.684
3,CCATGCTCTTTGGCCTGGCATTTGAGACTAGCCTAGGGAGATTAGAGTATCGGTCGA,0.329
4,AAAGGGCAAAGGTCAGCTCATTCCCTAGGGGCCTAGGGAGATTAGAGTATCGGTCGA,6.71
5,TGCTCTCAGCACACTCTGGTACCATGGATGGCCTAGGGAGATTAGAGTATCGGTCGA,0.953
6,ACTCAGGCATTCTGACCTTTGTCTCCAGGCGCCTAGGGAGATTAGAGTATCGGTCGA,6.52
7,GGTGAACTTTGAGACTATCCTTGGACCGCAGCCTAGGGAGATTAGAGTATCGGTCGA,3.32
8,AAATGCTGATAATGATATGGACAATGAAATGCCTAGGGAGATTAGAGTATCGGTCGA,0.122
9,ATGCCCAAATGAATAATCCCCTCCTGGACTGCCTAGGGAGATTAGAGTATCGGTCGA,3.33
10,CAACCTCTCCAATGCTATGCTTTTATTTAAGCCTAGGGAGATTAGAGTATCGGTCGA,-0.995
11,CTTTGACCTCAGAGAGCCGGAAACTCCACCGCCTAGGGAGATTAGAGTATCGGTCGA,-0.861
12,CAGCATGTCTTCTGACCTTTGGCAATATCTGCCTAGGGAGATTAGAGTATCGGTCGA,5.1
13,TTGGAGAATGCCTTTTGTGTAGGAGTACACGCCTAGGGAGATTAGAGTATCGGTCGA,1.46
14,CCTGAGAGGCCAGTTTGACCTTTGCATTCTGCCTAGGGAGATTAGAGTATCGGTCGA,8.31
15,CTTTGGAACCTGCCCTCTGTCCCATGGTGTGCCTAGGGAGATTAGAGTATCGGTCGA,2.85
16,ACATGACCTTTGTCCGTTCCTGCCTGGAGCGCCTAGGGAGATTAGAGTATCGGTCGA,5.37
17,CTGAATCTCCCAGTGCTTTGATCTTCAACTGCCTAGGGAGATTAGAGTATCGGTCGA,0.419
18,CTTTCTTTGTCTGTGTAGACTCATCTGGTGGCCTAGGGAGATTAGAGTATCGGTCGA,1.89
19,TTGATTTAACATTTGTGATCTGGCACAAATGCCTAGGGAGATTAGAGTATCGGTCGA,0.366
20,AACCTAGCCCCCTTTCCCTTATCTTTGTTAGCCTAGGGAGATTAGAGTATCGGTCGA,2.54
21,GAGAGAGAGAGAGGTGGGCAAAGGTCTCAAGCCTAGGGAGATTAGAGTATCGGTCGA,3.68
22,CTCCCAAATCTTCTTTAAGCTATGTGGTGGGCCTAGGGAGATTAGAGTATCGGTCGA,0.933

row,Sequence,binding signal [log2 normalized intensity]
1,TTGACCTTCTCTGTTAACCCTTTGCAGCCCGCCTAGGGAGATTAGAGTATCGGTCGA,2.91
2,GCAGAGGGACAACTGAGTTACGTAATGTGTGCCTAGGGAGATTAGAGTATCGGTCGA,0.932
3,CTCCCCTCCTCCAGATGGGCTCATGTAACAGCCTAGGGAGATTAGAGTATCGGTCGA,2.65
4,TTGACCTTTGGCCAAGGGCAGTGTTTGCCCGCCTAGGGAGATTAGAGTATCGGTCGA,6.36
5,GCCATGGACTGCTGACCTTTGAACCCTGAGGCCTAGGGAGATTAGAGTATCGGTCGA,10.3
6,TTCTCTGTGACCTTTGGAAGGTGGGGGAGGGCCTAGGGAGATTAGAGTATCGGTCGA,4.92
7,TTTTAAATACCTTTTTGGGACTGATAACTTGCCTAGGGAGATTAGAGTATCGGTCGA,1.23
8,AGAGTTAGGGCCTTGCTATGGAGTGGACTTGCCTAGGGAGATTAGAGTATCGGTCGA,3.91
9,TTTTTTTTCTTAATTGCCCTTTGCCCTTTGGCCTAGGGAGATTAGAGTATCGGTCGA,9.03
10,GATGAGTGACCTTTGACCTCAGAGAGCCGGGCCTAGGGAGATTAGAGTATCGGTCGA,9.88
11,TGAATATGTACATGGACTTTGAACCAAGATGCCTAGGGAGATTAGAGTATCGGTCGA,8.87
12,CAGCAAGCATTAATCCCTGAGCCTGGACCTGCCTAGGGAGATTAGAGTATCGGTCGA,2.58
13,GCAGTGAGGGTGGGTTCAAAGGTCAGAAAAGCCTAGGGAGATTAGAGTATCGGTCGA,8.97
14,AAAGGTCATCGCACCGGCAGGGGAGAACTTGCCTAGGGAGATTAGAGTATCGGTCGA,1.24
15,CCTTTCTACTGCCAGCCAGGGCCACCCATCGCCTAGGGAGATTAGAGTATCGGTCGA,0.592
16,GGCATGGGAAGCAGTGAGGGTGGGTTCAAAGCCTAGGGAGATTAGAGTATCGGTCGA,1.64
17,TTCCACTGACTTGCAACCTTTGCCCTGTTGGCCTAGGGAGATTAGAGTATCGGTCGA,7.2
18,ACCTTTGACCCTTCTCTGGGAGAAAGGGAGGCCTAGGGAGATTAGAGTATCGGTCGA,3.86
19,ACTTCTGTCTCCAGAAATCAACCTTTGATCGCCTAGGGAGATTAGAGTATCGGTCGA,8.8
20,CTAGTTCATTAAACATGTTTACTCTGGTCCGCCTAGGGAGATTAGAGTATCGGTCGA,1.59
21,TCTTATTTACCGAAATGTGGGTGAGGCTGTGCCTAGGGAGATTAGAGTATCGGTCGA,1.67
22,GTGTTTGTCCTTTGTTGCAATGCTGGAACAGCCTAGGGAGATTAGAGTATCGGTCGA,1.28

row,Sequence,binding signal [log2 normalized intensity]
1,GCTAAAAGTTGAATTCTTGACTTTGGACTTGCCTAGGGAGATTAGAGTATCGGTCGA,6.55
2,TTTCTTAATTGCCCTTTGCCCTTTGCCCAAGCCTAGGGAGATTAGAGTATCGGTCGA,8.84
3,GAATTTTGGACAAGGTAACCCCCAACATTCGCCTAGGGAGATTAGAGTATCGGTCGA,3.79
4,GGCAGTCGTGATAGTGACCACCTGGTGGACGCCTAGGGAGATTAGAGTATCGGTCGA,1.42
5,GCCTGTCACCCAACCTCACCTAACCACATTGCCTAGGGAGATTAGAGTATCGGTCGA,1.21
6,CTTGACTTTGGACTTTCAAAAGTTAAGGTCGCCTAGGGAGATTAGAGTATCGGTCGA,3.98
7,CTGTCGTCCCAGGGCAAAGGTCACCAGCTAGCCTAGGGAGATTAGAGTATCGGTCGA,7.57
8,TTGCCTAACTGCTGCATGTCATGACCTTCAGCCTAGGGAGATTAGAGTATCGGTCGA,3.69
9,AGATAAGACAAGCTCTGTTTGTTTTGTTACGCCTAGGGAGATTAGAGTATCGGTCGA,1.26
10,ACACCTTTTCTAGCTGAGTTGACCTGTGTTGCCTAGGGAGATTAGAGTATCGGTCGA,4.51
11,GTTGGACTTTGGACCTTTGTGTGTGTGTGTGCCTAGGGAGATTAGAGTATCGGTCGA,8.31
12,CTTAGCAGTGGGAGACAGGCATTAACCCTTGCCTAGGGAGATTAGAGTATCGGTCGA,1.74
13,GCGCATCGGGCGCCAGCGCCCCCGTGTGGCGCCTAGGGAGATTAGAGTATCGGTCGA,1.2
14,CCGCAGTGGGAGAGCAAGGGTCAAGGGTCAGCCTAGGGAGATTAGAGTATCGGTCGA,7.52
15,AGTGCACCTTAATAAGCACATTCCTTTCCCGCCTAGGGAGATTAGAGTATCGGTCGA,-0.98
16,CTGGCTTTCATTCCACTGACTTGCAACCTTGCCTAGGGAGATTAGAGTATCGGTCGA,1.09
17,CAGGAGTCGGGAGGTAGGGGTGGCGGGTTGGCCTAGGGAGATTAGAGTATCGGTCGA,0.403
18,CTAGTGTACAGGTGACCTTTGGAATGAACCGCCTAGGGAGATTAGAGTATCGGTCGA,7.75
19,CAAAATATCTCACTCCCACACTGGTAACCTGCCTAGGGAGATTAGAGTATCGGTCGA,0.32
20,CCGCGGCGGGCCCTCGACCTTTGCCCTCCAGCCTAGGGAGATTAGAGTATCGGTCGA,9.76
21,TGTCCTGTGATTAAGGTCAATGGGAAACTAGCCTAGGGAGATTAGAGTATCGGTCGA,1.05
22,GAATAATCCCCTCCTGGACTTTGGTCTCATGCCTAGGGAGATTAGAGTATCGGTCGA,8

row,Sequence,binding signal [log2 normalized intensity]
1,ACCTCTGTAATAACTGCAGTGCCACTCGGGGCCTAGGGAGATTAGAGTATCGGTCGA,-0.418
2,AACTCTCAGTTTGGCTCTTATGTCCCTCCTGCCTAGGGAGATTAGAGTATCGGTCGA,0.947
3,TCTTTGCCCTCTTGGTATCAGCTTTGAGACGCCTAGGGAGATTAGAGTATCGGTCGA,1.91
4,AACATGGACTTTGTTGTTTGCCTCTGAAAAGCCTAGGGAGATTAGAGTATCGGTCGA,2.8
5,CCACCCTATTGATGCAAGGACAATGTCTAGGCCTAGGGAGATTAGAGTATCGGTCGA,1.38
6,AATCGACCTTTAGCACCGTAAGAGAGTATTGCCTAGGGAGATTAGAGTATCGGTCGA,4.63
7,AGTAACCTGACCCCCAGTGGAATGTGCCCTGCCTAGGGAGATTAGAGTATCGGTCGA,4.61
8,TCCATCATTTTTCTCTCTTGGACTCTTGGAGCCTAGGGAGATTAGAGTATCGGTCGA,4.92
9,GTACCTTGACCTTCTCTGTTAACCCTTTGCGCCTAGGGAGATTAGAGTATCGGTCGA,4.52
10,CTTCTCCGCGGCGGGCCCTCGACCTTTGCCGCCTAGGGAGATTAGAGTATCGGTCGA,5.8
11,GACTTTGAACTTCATGTGTGGTGCAGATTCGCCTAGGGAGATTAGAGTATCGGTCGA,2.1
12,CCTAAACCTGCAAACCTTTGACCTTTCCATGCCTAGGGAGATTAGAGTATCGGTCGA,6.22
13,CTTGACCTTTGATCCAGGCTCAGTGGGCGTGCCTAGGGAGATTAGAGTATCGGTCGA,5.72
14,TGAGACTTTCCTGTTGGGGAGCAAAGGTTAGCCTAGGGAGATTAGAGTATCGGTCGA,6.1
15,GCCAGGCAGGACAGTTTTGTGTGTTTAATGGCCTAGGGAGATTAGAGTATCGGTCGA,0.878
16,TTAGCTTCCTCCCTTGGAATGTGACCTTAGGCCTAGGGAGATTAGAGTATCGGTCGA,5.27
17,AACTGTACTTTGGACTGGGGACCTGGTCTGGCCTAGGGAGATTAGAGTATCGGTCGA,4.79
18,AGGATGGGCCATGACCTTTACCCCCATTTGGCCTAGGGAGATTAGAGTATCGGTCGA,8.39
19,TTGTGGCAGTGAGAACAGGTTCATTCTTTAGCCTAGGGAGATTAGAGTATCGGTCGA,0.687
